# Measurements from the OligoGym collection.
# Target: CD40
# Experiment: pooled miR-30 sensor sort-seq; sequence = guide strand
# Conditions: shRNA
# Further: reference of the scale not given here.
row,Sequence,sensor-assay potency score (higher = more potent)
1,TACAGTGCCAGCCTTCTTCACA,-1.17
2,TGACTGTTTATTAGGTACTGTT,-0.925
3,TCCGTTTCAGTGAACTCTGTGC,-0.4
4,TTGGCATCCATGTAAAGTCTCC,-0.501
5,ACAAAGAACAGCACTGACTGTT,0.0373
6,TTCTTCACAGGTGCAGATGGTG,-0.762
7,TTTCAGTGAACTCTGTGCAGTC,0.172
8,TTTGATAAAGACCAGCACCAAG,-1.36
9,ATTAGGTACTGTTTTTCTCTGC,-0.104
10,TGGTTCTGGATGGACAGCGGTC,-1.56
11,TTCCGTTTCAGTGAACTCTGTG,0.749
12,TAGCAATCTGCTTGACCCCAAA,-1.28
13,TCACTCACCAGTTTCTGTCCTG,0.175
14,TTTTCTCTGCATGCAGTGGGTG,-0.932
15,TATTGGTTGGCTTCTTGGCCAC,-0.723
16,TTTTTCTCTGCATGCAGTGGGT,-0.914
17,AACCCCTGTAGCAATCTGCTTG,-0.675
18,TTGGTCTCACAGCTTGTCCAAG,-1.27
19,TTCTGAGGTGCCCTTCTGCTGG,-1.42
20,TGTAGCAATCTGCTTGACCCCA,-0.6
21,TATTAGGTACTGTTTTTCTCTG,-0.885
22,TCTCCTGCACTGGAGCAGCAGT,-1.54
23,AAGAACAGCACTGACTGTTTAT,-1.08

# Target: CD48
# Experiment: as above
# Conditions: shRNA
row,Sequence,sensor-assay potency score (higher = more potent)
1,TGATCTTCCATTCTTGCTCATT,-1.23
2,TTGATCTTCCATTCTTGCTCAT,0.311
3,TGAGGATCAAGTCTGACCCTGC,0.0902
4,TTGGATTCAAAGTACTTAGATT,-1.05
5,TTCTACAATCTTCTGGTCGAAA,-0.694
6,TTCAGAGTCACGTTGCTGCCGG,-0.426
7,TTGCTGCTCACAGAATTGCTGA,-0.332
8,TTCAAGCACACTGTTCTGGAGC,-0.656
9,TACTAGAAAACAACAAAGGGAT,-0.0806
10,TATCACACATGACAGTTTCAAA,-1.19
11,TACAGGGTCAAGCACTTGCAGC,-1.55
12,TTAACTTGAAAATCCTCGTTGA,1.27
13,TTCTTGCTCATTCCCAGTCTTT,-1.11
14,TAATTCAGCAGCATGCTTCTGG,0.539
15,TCCCATTCTACAATCTTCTGGT,-0.143
